HPGD block: blocks human HPGD enzyme activity; P15428; purified HPGD, NADH fluorescence kinetic, PGE2 substrate; Potency, µM, inactives show top-dose activity change, negative = inhibition, most hits filed as inhibitors; 150,000 tested, 4.3% active; AID 894; active means well fitted inhibition curve with a large enough effect, not every such curve was filed as active; inconclusive means small, poorly fitted or top-dose-only effect, or another doubt; inactive means no such curve, though single readings can be large or run the other way; further: potency means the concentration at half of the fitted maximal effect; on the % scale 0 is the no-effect control and ±100 the full control effect
Target sequence (P15428 whole entry, looked up): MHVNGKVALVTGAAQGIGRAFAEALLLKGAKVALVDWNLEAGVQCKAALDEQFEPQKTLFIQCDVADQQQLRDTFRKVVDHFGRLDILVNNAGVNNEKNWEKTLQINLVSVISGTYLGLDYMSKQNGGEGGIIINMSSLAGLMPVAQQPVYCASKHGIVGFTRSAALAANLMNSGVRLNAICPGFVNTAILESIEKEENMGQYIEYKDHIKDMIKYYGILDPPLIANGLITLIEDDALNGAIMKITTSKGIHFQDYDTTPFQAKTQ
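NADH formation kinetics: reaction with 30 uM PGE2 and 1 mM NAD+ (final), 20 nM enzyme, Tris-HCl pH 8 with Tween 20, after 15 min compound preincubation at room temperature. Fluorescence change, last versus first of five reads.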
ALDH1A1 block: blocks purified human ALDH1A1 activity; P00352; Purified ALDH1A1, NADH fluorescence, propionaldehyde substrate; Potency, µM (doses to about 75.3 µM), without a hit: top-dose activity, negative = inhibition, most hits filed as inhibitors; 220,000 tested, 7.3% active; AID 1030; active means well fitted inhibition curve with a large enough effect, not every such curve was filed as active; inconclusive means small, poorly fitted or top-dose-only effect, or another doubt; inactive means no such curve, though single readings can be large or run the other way;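 further: potency means the concentration at half of the fitted maximal effect; plate controls were no enzyme wells and a reference inhibitor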
RGS12 GoLoco inh: RGS12 GoLoco-Gai1 interaction inhibition; P63096; AID 880; Gai1:RGS12 GoLoco peptide FP, rhodamine, 10 min; Potency, µM (titrated, usually from 61.6 µM), for the others: at the top dose activity, negative = inhibition, most hits filed as inhibitors; 230,000 tested, 0.44% active; active means well fitted inhibition curve with a large enough effect, not every such curve was filed as active; inactive means no such curve, though single readings can be large or run the other way; further: potency means the concentration at half of the fitted maximal effect; on the % scale 0 is the no-effect control and ±100 the full control effect; nearly all actives have a fitted effect of over 30% in size
Target sequence (P63096 whole entry, looked up): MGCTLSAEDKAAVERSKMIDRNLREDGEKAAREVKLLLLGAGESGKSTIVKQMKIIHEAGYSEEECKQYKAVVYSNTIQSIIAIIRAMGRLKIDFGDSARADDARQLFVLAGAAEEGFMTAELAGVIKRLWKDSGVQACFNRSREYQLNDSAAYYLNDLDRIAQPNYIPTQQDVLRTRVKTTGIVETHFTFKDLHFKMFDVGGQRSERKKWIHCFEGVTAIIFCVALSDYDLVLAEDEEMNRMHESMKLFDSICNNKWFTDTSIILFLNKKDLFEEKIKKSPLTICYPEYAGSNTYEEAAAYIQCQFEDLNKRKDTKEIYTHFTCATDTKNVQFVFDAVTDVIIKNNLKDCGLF
HttQ103 aggreg: mutant huntingtin aggregation inhibition. PC12 HttQ103-GFP aggregates, Acumen cytometry, 40 h. Potency, µM (highest dose often 46.1 µM), inactives show at the top dose activity change, negative = inhibition, usual class: inhibitors. 220,000 tested, 1.1% active; further: potency means the concentration at half of the fitted maximal effect; on the % scale 0 is the no-effect control and ±100 the full control effect; nearly all actives have a fitted effect of over 60% in size
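Inducible Q103 Huntingtin exon 1–GFP PC12 line, 1500 cells/well in phenol red free DMEM with 5% equine and 5% calf serum. Tebufenozide 100 nM induced expression; compounds titrated; aggregates quantified by cytometry.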
HTT cytoprotect: protects HTT-Q103 PC12 cells, measured by ATP. 230,000 tested, 0.14% active. AID 1471. PC12 HTT-Q103 induced, cytoprotection, ATP luminescence, 40 h. Potency, µM (series often up to 56.4 µM), for the others: cytoprotection (ATP increase), most hits filed as activators; further: potency means the concentration at half of the fitted maximal effect; % of control where 0% means no effect; nearly all actives have a fitted effect of over 45% in size
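Huntington model: PC12 line, ecdysone-inducible HTTQ103 exon1–GFP, tebufenozide 100 nM. Test articles in a dose series. Endpoint luminescence from cellular ATP.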
PNC assembly inh: inhibitors of perinucleolar compartment assembly. PC3M PTB-GFP, PNC prevalence imaging, 16 h; active compounds read low. 140,000 tested, 3.1% active. activity change (PNC), negative = inhibition, % at 10 µM;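 active means readout at or below -70, meaning at least 70% loss of cells showing the perinucleolar compartment, a nuclear body marking cancer cells; inconclusive means readout between -30 and a set limit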;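 further: plate controls were DMSO wells for no effect and camptothecin positive control wells for full effect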
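Compounds are pinned in duplicate onto adhered PC3M cells stably expressing GFP-tagged PTB and incubated 16 h at 37 C. Cells are then fixed, nuclei stained with Hoechst, and PNC-positive cells counted.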
Active calls of the source: *; [ ] = another dose, or the depositor's remark. Only some compounds are listed: those with a hit (about 11% of all), similar ones and a draw of the others. Unless noted, the call rests on the fitted dose curve; in most records, active means well fitted curve in the direction sought with a large enough effect; inconclusive means small, poorly fitted or top-dose-only effect, or another doubt; inactive means no such curve, though single readings can be large; an effect the other way counts as inactive or inconclusive.

For CC(C)CCn1c(O)c(N=Nc2ccccn2)c2ccccc21 the results were HPGD block -10.3%, ALDH1A1 block 0.355µM*, RGS12 GoLoco inh 6.6%, HttQ103 aggreg 0.1%, HTT cytoprotect 18.6%[10 µM] and PNC assembly inh inconclusive.
Screening Cc1ccc(NC2Sc3ccccc3NC2=O)cc1 (stereo not given) returned ALDH1A1 block 25.1µM*, RGS12 GoLoco inh -17.7%, HttQ103 aggreg inconclusive and HTT cytoprotect 14.3%[10 µM].
For COc1ccc(CNc2cc(C)nc3ncnn23)c(OC)c1 the results were HPGD block 31.6µM*, ALDH1A1 block -15.3%, RGS12 GoLoco inh 4.4%, HttQ103 aggreg inconclusive, HTT cytoprotect -11.7%[10 µM] and PNC assembly inh inconclusive.
Screening CC(C)(C)c1ccc(OC2C(O)COC2/C=C/C#Cc2ccccc2)cc1 (stereo not given) returned ALDH1A1 block inconclusive and HTT cytoprotect -48.0%[10 µM].
Screening CCOc1cc(CC(=O)N[C@@H](CC(C)C)c2ccccc2N2CCCCC2)ccc1C(=O)O returned HPGD block -3.5%, ALDH1A1 block -4.0%[20.9 µM], RGS12 GoLoco inh 5.1%, HttQ103 aggreg 2.9%[20.6 µM] and HTT cytoprotect -6.1%[40.3 µM].
For O=C(NCC(=O)N(CCN1CCOCC1)C(C(=O)NC1CCCC1)c1ccccc1)c1cccs1 (stereo not given) the results were ALDH1A1 block 3.6%, RGS12 GoLoco inh 4.1%, HttQ103 aggreg 0.6%[9.22 µM] and HTT cytoprotect -3.6%[10 µM].
For Cc1ccc(C(c2nnnn2Cc2ccccc2)N2CCN(Cc3ccccc3)CC2)cc1 (stereo not given) the results were HPGD block 0.4%, ALDH1A1 block 22.4µM*, RGS12 GoLoco inh 5.2%, HttQ103 aggreg -7.9%, HTT cytoprotect -9.0%[1.9 µM] and PNC assembly inh inconclusive.
`COc1ccc(Nc2cc(C)nc3ncnn23)c(OC)c1` gave HPGD block 15.8µM*, ALDH1A1 block 11.0%, RGS12 GoLoco inh 4.6%, HttQ103 aggreg 7.1%, HTT cytoprotect -13.2% and PNC assembly inh inconclusive.
`COC(=O)N1[C@H](Cc2ccccc2)C=C[C@]1(C)C(=O)NCc1ccc(N(C)C)cc1` gave HPGD block -8.0%, ALDH1A1 block inconclusive, RGS12 GoLoco inh -5.6% and HTT cytoprotect 21.2%.
For C[C@@H](C(=O)Nc1ccc2ccccc2c1)[C@H]1C[C@]1(C)[C@H](NC(=O)Oc1ccc(F)cc1)c1ccccc1 the results were HPGD block -6.8%, ALDH1A1 block inconclusive, RGS12 GoLoco inh 7.8% and HTT cytoprotect -5.1%.
For C[C@]1(C(=O)NCC2CC2)C=C[C@@H](Cc2ccccc2)N1C(=O)c1ccccc1 the results were HPGD block -12.3%, ALDH1A1 block -1.6%, RGS12 GoLoco inh -5.7% and HTT cytoprotect inconclusive.
`CCCCC1C2=C(CC(C)(C)CC2=O)OC2=C1C(=O)CC(C)(C)C2` gave ALDH1A1 block 6.2%, HttQ103 aggreg inconclusive, HTT cytoprotect 7.9%[10 µM] and PNC assembly inh 13.8.
`C=CCn1c(SCC(=O)C(C)(C)C)nnc1-c1cccs1` gave HPGD block 14.1µM*, ALDH1A1 block 12.6µM*, RGS12 GoLoco inh -1.5%, HttQ103 aggreg 1.7%, HTT cytoprotect -37.7% and PNC assembly inh 5.1.
O=C(/C=C/Nc1cccc(F)c1)c1ccco1 was read as HPGD block -25.5%, ALDH1A1 block -13.3%, RGS12 GoLoco inh 3.4%, HttQ103 aggreg -17.2%, HTT cytoprotect 3.9%[10 µM] and PNC assembly inh 28.3.
For COC(CNC(=O)c1ccc(N2CCc3ccccc32)c([N+](=O)[O-])c1)OC the results were HPGD block -26.4%, ALDH1A1 block inconclusive, RGS12 GoLoco inh 7.0%, HttQ103 aggreg 11.2µM*, HTT cytoprotect 15.5%[10 µM] and PNC assembly inh 13.2.
For Cc1cc(Cl)ccc1Nc1sc(C(=O)c2cc3cc(Cl)ccc3o2)c(N)c1C#N the results were HPGD block -4.6%, ALDH1A1 block -1.1%[13.5 µM], RGS12 GoLoco inh 10.0%[14.2 µM] and HTT cytoprotect 14.7%[10 µM].
For Cc1onc(C(=O)N2CCOCC2)c1[N+](=O)[O-] the results were ALDH1A1 block 25.1µM*, RGS12 GoLoco inh -8.7%, HttQ103 aggreg 18.0% and HTT cytoprotect inconclusive.
For O=C(C[N+]1(CC#Cc2ccccc2)CCOCC1)c1ccc(Cl)cc1 the results were ALDH1A1 block 22.4µM*, RGS12 GoLoco inh -1.8%, HttQ103 aggreg 3.6% and HTT cytoprotect -37.3%.
`CC(C)CO/N=C1/C[C@@H](O)[C@@H](O)[C@@H]2[C@@H]3C(=O)N(C(C)(C)C)C(=O)[C@H]3CC[C@@H]12` gave ALDH1A1 block -5.9%[13.5 µM] and HTT cytoprotect -37.7%[10 µM].
Screening CCOC(=O)c1cc(-c2ccc(/C=C3/C(=O)NC(=O)C(C#N)=C3C)o2)ccc1Cl returned HPGD block 22.4µM*, ALDH1A1 block 8.91µM*, RGS12 GoLoco inh 2.0%, HttQ103 aggreg 11.0%, HTT cytoprotect -14.5% and PNC assembly inh -12.9.
`O=C(/C=C/Nc1ccc(F)c(Cl)c1)c1ccco1` gave HPGD block -23.8%, ALDH1A1 block 28.2µM*, RGS12 GoLoco inh -21.6%, HttQ103 aggreg -1.4%, HTT cytoprotect -73.5%[0.074 µM] and PNC assembly inh inconclusive.
Screening COc1ccccc1C1CC(=O)Oc2cc(O)ccc21 (stereo not given) returned HPGD block -6.6%, ALDH1A1 block inconclusive, RGS12 GoLoco inh 18.8%[88.7 µM] and HTT cytoprotect 0.1%[96.6 µM].
CCCCC[C@H](O)/C=C/[C@H]1OC(O)C[C@H](O)[C@@H]1C/C=C\CCCC(=O)O (stereo not given in full) was read as HPGD block -6.0%, ALDH1A1 block -1.3%, RGS12 GoLoco inh 3.4% and HTT cytoprotect 24.7%.
For Cc1c(C(=O)O)[nH]c2c1C(=O)CC(c1ccccc1)C2 (stereo not given) the results were HPGD block -11.8%, ALDH1A1 block 11.2%, RGS12 GoLoco inh 13.1%, HttQ103 aggreg 0.2%, HTT cytoprotect -9.9%[0.074 µM] and PNC assembly inh 25.0.
`COc1cnc(-c2ccccn2)nc1Sc1ccc(F)cc1` gave ALDH1A1 block 7.94µM*, RGS12 GoLoco inh 2.0%, HttQ103 aggreg inconclusive and HTT cytoprotect 4.7%[10 µM].
For Cc1cccc(NC(=O)/C(=C/c2cccc([N+](=O)[O-])c2)NC(=O)c2cccs2)c1 the results were HPGD block -6.1%, ALDH1A1 block 10.9%, RGS12 GoLoco inh 9.5%, HttQ103 aggreg 20.4%, HTT cytoprotect -12.9%[10 µM] and PNC assembly inh 3.6.
